Here are results for nine compounds from PubChem BioAssay (EPA / NIEHS).

Several values for one entry are separate records, joined by “and”; a condition that tells them apart may be missing. Equal values may be shown once. Results filed as inconclusive are left out. Some structures have more than one record in an assay (separate samples or runs), and their calls can disagree. Activity calls are given as the source filed them. Rule for the calls, unless noted: active = hit-call score of the fitted dose curve at least 0.9, where 1 is the maximum; inconclusive = response in the unintended direction; inactive = score below 0.9.

The target in experiment [1] is Bile acid receptor (Homo sapiens) (UniProt Q96RI1). Nature of the experiment: OT_FXR_FXRSRC1_0480: Odyssey Thera (OT) 8-hour HEK293T Protein-Complementation Assay for Farnesoid X receptor/SRC-1 Co-activator (AID 2283383). In short, it runs like this:
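PCA, HEK293T, 8 h compound exposure; FXR–SRC-1 binding reconstitutes split reporter; fluorescence intensity; positive-direction fit vs DMSO.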

Experiment [2] shares this target. Briefly: OT_FXR_FXRSRC1_1440: Odyssey Thera (OT) 24-hour HEK293T Protein-Complementation Assay for Farnesoid X receptor/SRC-1 Co-activator (AID 2283384). In short, it runs like this:
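Measures ligand-driven FXR–SRC-1 co-activator recruitment in HEK293T via fragment complementation, fluorescence intensity at 24 h. DMSO served as negative control and baseline for gain-of-signal fitting.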

Experiment [3] has as its target Retinoic acid receptor RXR-alpha (Homo sapiens) (UniProt P19793). Nature of the experiment: OT_NURR1_NURR1RXRa_0480: Odyssey Thera (OT) 8-hour HEK293T Protein Complementation Assay for Nurr1/retinoid X receptor (RXR) (AID 2283385). The method, boiled down: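 Interaction of bait and prey reconstitutes a functional reporter, whose fluorescence was measured in HEK293T cells dosed with compound for 8 hours. Signal gain relative to DMSO defined the single endpoint.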

Experiment [4] has the same target. Briefly: OT_NURR1_NURR1RXRa_1440: Odyssey Thera (OT) 24-hour HEK293T Protein Complementation Assay for Nurr1/retinoid X receptor (RXR) (AID 2283386). In short, it runs like this: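 Steps: fragment-tagged Nurr1 and RXRα expressed in HEK293T; compounds added; after 24 h, complemented reporter quantified by fluorescence intensity; signal increase over DMSO fitted as the single endpoint.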

Experiment [5] concerns the target Peroxisome proliferator-activated receptor gamma (Homo sapiens) (UniProt P37231). Briefly: OT_PPARg_PPARgSRC1_0480: Odyssey Thera (OT) 8-hour Protein-Complementation Assay for Peroxisome Proliferator-activated Receptor Gamma / SRC-1 Co-activator (AID 2283387).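 Note: nuclear to cytoplasmic split Venus YFP fluorescence ratio reporting PPARg SRC-1 interaction.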 In short, it runs like this:
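HEK293T transiently transfected with PPARg and SRC-1 fused to Venus YFP fragments, compounds 8 h at 37C. Fixed, Draq5-stained cells imaged; nuclear/cytoplasmic 488 nm fluorescence ratio over at least 350 cells per image; gain fitted versus DMSO.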

For experiment [6] the target is unchanged. Briefly: OT_PPARg_PPARgSRC1_1440: Odyssey Thera (OT) 24-hour Protein-Complementation Assay for Peroxisome Proliferator-activated Receptor Gamma/ SRC-1 Co-activator (AID 2283388). The method, boiled down: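 Transient HEK293T, YFP fragments 1-158/159-239 (mutant IFP1/IFP2) fused to PPARg/SRC-1; 24 h dosing; fix 4% formaldehyde, Draq5; Opera imaging 488/635 nm; N/C ratio, gain vs DMSO.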

Read-out in experiment [7]: Tumor necrosis factor receptor superfamily member 6 (Homo sapiens) (UniProt P25445)
Nature of the experiment: LTEA_HepaRG_FAS: Life Technologies and Expression Analysis (LTEA) Assay for Fas cell surface death receptor (FAS) using HepaRG (AID 2283447; active = hit-call score of the fitted dose curve at least 0.9, where 1 is the maximum; inactive = score below 0.9). As to conditions: mRNA level, 48 h; actives raise or lower the signal. The method, boiled down: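 Differentiated human HepaRG cells, pre-cultured 48 h, were exposed in duplicate for 48 h to 8-point half-log concentrations (top 100 uM, 0.5% DMSO) in serum-free induction medium; FAS mRNA measured by qRT-PCR, normalized to ACTB/GAPDH/POLR2A, bidirectional fit versus DMSO.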

Read-out in experiment [8]: Fatty acid synthase (Homo sapiens) (UniProt P49327)
Nature of the experiment: LTEA_HepaRG_FASN: Life Technologies and Expression Analysis (LTEA) Assay for Fatty Acid Synthase (FASN) using HepaRG (AID 2283448; active = hit-call score of the fitted dose curve at least 0.9, where 1 is the maximum; inactive = score below 0.9). Conditions: mRNA level, 48 h; actives raise or lower the signal. The method, boiled down: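 Cells were plated, cultured 48 h, switched to serum-free induction medium, then dosed in duplicate (max 100 uM, half-log dilutions, 0.5% DMSO) for 48 h. RNA was then isolated and FASN quantified by qRT-PCR.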

Read-out in experiment [9]: Cyclin D2 (CCND2), CCND2 (gene 894)
Nature of the experiment: LTEA_HepaRG_CCND2: Life Technologies and Expression Analysis (LTEA) Assay for Cyclin D2 (CCND2) using HepaRG (AID 2283449; active = hit-call score of the fitted dose curve at least 0.9, where 1 is the maximum; inactive = score below 0.9;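 note: CCND2 transcript measured by TaqMan qRT-PCR and normalised to three housekeeping genes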). Conditions: mRNA level, 48 h; actives raise or lower the signal. The method, boiled down: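 In this HepaRG study, an eight-point concentration series (max 100 uM, 0.5% DMSO) is applied for 48 h. CCND2 mRNA change is derived by qRT-PCR normalised to ACTB, GAPDH and POLR2A.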

Read-out in experiment [10]: Cyclin Dependent Kinase Inhibitor 1A (CDKN1A), CDKN1A (gene 1026)
Nature of the experiment: LTEA_HepaRG_CDKN1A: Life Technologies and Expression Analysis (LTEA) Assay for Cyclin Dependent Kinase Inhibitor 1A (CDKN1A) using HepaRG (AID 2283450; active = hit-call score of the fitted dose curve at least 0.9, where 1 is the maximum; inactive = score below 0.9). As to conditions: mRNA level, 48 h; actives raise or lower the signal. The method, boiled down:
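Cryopreserved HepaRG cells were plated and cultured 48 h, then switched to serum-free induction medium. Chemicals (eight half-log concentrations, top 100 uM, 0.5% DMSO) were applied for 48 h. Lysates underwent qRT-PCR for CDKN1A with housekeeping normalization.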

Experiment [11] is described as follows: CEETOX_H295R_11DCORT: CeeTox H295R High-throughput Steroidogenesis Assay for 11-Deoxycortisol (11DCORT) (AID 2283432; active = hit-call score of the fitted dose curve at least 0.9, where 1 is the maximum; inactive = score below 0.9;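 note: human adrenal H295R cells prestimulated with 10 µM forskolin for 48 h; 11-deoxycortisol secreted into the medium measured by LC-MS/MS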). As to conditions: actives raise or lower the signal. In short, it runs like this:
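H295R cells prestimulated 48 h with 10 uM forskolin, then exposed 48 h to chemical in 0.1% DMSO. 11-Deoxycortisol in medium quantified by HPLC-MS/MS after MTBE extraction; bidirectional fit versus DMSO. MTT viability read in same wells.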

A short description of experiment [12]: CEETOX_H295R_OHPREG: CeeTox H295R High-throughput Steroidogenesis Assay for OH-Pregnenolone (OHPREG) (AID 2283434; active = hit-call score of the fitted dose curve at least 0.9, where 1 is the maximum; inactive = score below 0.9). As to conditions: actives raise or lower the signal. In short, it runs like this: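 Readout: HPLC-MS/MS of 17alpha-hydroxypregnenolone in medium after 48 h chemical exposure of H295R cells pretreated with forskolin. Values fitted bidirectionally relative to DMSO; chemicals reducing viability to 20–70% were retested after 10-fold dilution.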

Experiment [13] is described as follows: CEETOX_H295R_OHPROG: CeeTox H295R High-throughput Steroidogenesis Assay for OH-Progesterone (OHPROG) (AID 2283435; active = hit-call score of the fitted dose curve at least 0.9, where 1 is the maximum; inactive = score below 0.9;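 note: human adrenal H295R cells primed 48 h with 10 µM forskolin; 17alpha-hydroxyprogesterone secreted into medium measured by HPLC-MS/MS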). Conditions: actives raise or lower the signal. In short, it runs like this:
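Steps: seed H295R cells and adhere overnight; stimulate with 10 uM forskolin for 48 h; replace with chemical-containing medium (0.1% DMSO) for 48 h; extract medium with MTBE; quantify 17alpha-hydroxyprogesterone by reverse-phase C18 HPLC-MS/MS against a 7-point curve.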

Experiment [14] is described as follows: CEETOX_H295R_ANDR: CeeTox H295R High-throughput Steroidogenesis Assay for Androstenedione (ANDR) (AID 2283436; active = hit-call score of the fitted dose curve at least 0.9, where 1 is the maximum; inactive = score below 0.9;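 note: human H295R adrenal cells exposed for 48 h with androstenedione measured in medium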). As to conditions: actives raise or lower the signal. In short, it runs like this: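 Steroidogenesis in H295R adrenal cells after 48 h dosing; androstenedione quantified by LC-MS/MS, with DMSO as negative control and baseline for bidirectional curve fitting.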

Experiment [15] can be described thus: CEETOX_H295R_CORTIC: CeeTox H295R High-throughput Steroidogenesis Assay for Corticosterone (CORTIC) (AID 2283437; active = hit-call score of the fitted dose curve at least 0.9, where 1 is the maximum; inactive = score below 0.9;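 note: human H295R adrenal cells prestimulated with forskolin before chemical exposure; corticosterone secreted into medium quantified by mass spectrometry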). As to conditions: actives raise or lower the signal. The method, boiled down:
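Steps: seed H295R, adhere overnight; 10 uM forskolin 48 h; replace with chemical (0.1% DMSO) 48 h; extract medium with MTBE; quantify corticosterone by HPLC-MS/MS; score bidirectionally vs DMSO.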

The nature of experiment [16]: CEETOX_H295R_CORTISOL: CeeTox H295R High-throughput Steroidogenesis Assay for Cortisol (AID 2283438; active = hit-call score of the fitted dose curve at least 0.9, where 1 is the maximum; inactive = score below 0.9). As to conditions: actives raise or lower the signal. The method, boiled down:
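Cortisol synthesis by H295R cells is measured 48 h after chemical dosing, following a 48 h stimulation with 10 uM forskolin. Hormone is extracted and quantified by HPLC-MS/MS, and activity is fitted bidirectionally against the DMSO control.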

Experiment [17] is described as follows: CEETOX_H295R_DOC: CeeTox H295R High-throughput Steroidogenesis Assay for DOC (AID 2283439; active = hit-call score of the fitted dose curve at least 0.9, where 1 is the maximum; inactive = score below 0.9). Conditions: actives raise or lower the signal. In short, it runs like this:
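Steps: seed H295R, adhere overnight; 10 uM forskolin 48 h; replace with chemical medium (0.1% DMSO) 48 h; collect medium, MTBE extraction, HPLC-MS/MS for DOC. Viability then checked by MTT; cytotoxic chemicals diluted until viability ≥70%.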

Experiment [18] in a line: CEETOX_H295R_ESTRADIOL: CeeTox H295R High-throughput Steroidogenesis Assay for Estradiol (AID 2283440; active = hit-call score of the fitted dose curve at least 0.9, where 1 is the maximum; inactive = score below 0.9;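 note: estradiol secreted into medium quantified by LC-MS/MS after dansyl derivatisation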). Conditions: actives raise or lower the signal. In short, it runs like this:
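Following OECD 456 with minor changes, H295R cells received 10 uM forskolin for 48 h and then test chemical for 48 h. Hormone output was read by HPLC-MS/MS, with cytotoxic concentrations diluted until MTT viability reached ≥70%.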

The nature of experiment [19]: CEETOX_H295R_ESTRONE: CeeTox H295R High-throughput Steroidogenesis Assay for Estrone (AID 2283441; active = hit-call score of the fitted dose curve at least 0.9, where 1 is the maximum; inactive = score below 0.9). Conditions: actives raise or lower the signal. The method, boiled down: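 Estrone secreted into medium quantified by LC-MS/MS after dansyl chloride derivatization, following 48 h chemical exposure (0.1% DMSO final) of forskolin-prestimulated (10 uM, 48 h) H295R cells; gain or loss fitted against DMSO; MTT viability in same wells.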

Experiment [20] is described as follows: CEETOX_H295R_PROG: CeeTox H295R High-throughput Steroidogenesis Assay for Progesterone (PROG) (AID 2283442; active = hit-call score of the fitted dose curve at least 0.9, where 1 is the maximum; inactive = score below 0.9;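 note: human H295R adrenal cells primed with 10 µM forskolin before dosing; progesterone secreted into medium by H295R cells measured by HPLC-MS/MS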). As to conditions: actives raise or lower the signal. The method, boiled down: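 Adrenal H295R line, forskolin-stimulated (10 uM, 48 h) before dosing. 48 h exposure, 0.1% DMSO vehicle. Secreted progesterone by reverse-phase HPLC with ESI+ MS/MS quantification; DMSO-normalised bidirectional curve fit.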

Peroxisome proliferator-activated receptor gamma (Homo sapiens), sequence (P37231 whole entry, looked up, the tested form may be a part): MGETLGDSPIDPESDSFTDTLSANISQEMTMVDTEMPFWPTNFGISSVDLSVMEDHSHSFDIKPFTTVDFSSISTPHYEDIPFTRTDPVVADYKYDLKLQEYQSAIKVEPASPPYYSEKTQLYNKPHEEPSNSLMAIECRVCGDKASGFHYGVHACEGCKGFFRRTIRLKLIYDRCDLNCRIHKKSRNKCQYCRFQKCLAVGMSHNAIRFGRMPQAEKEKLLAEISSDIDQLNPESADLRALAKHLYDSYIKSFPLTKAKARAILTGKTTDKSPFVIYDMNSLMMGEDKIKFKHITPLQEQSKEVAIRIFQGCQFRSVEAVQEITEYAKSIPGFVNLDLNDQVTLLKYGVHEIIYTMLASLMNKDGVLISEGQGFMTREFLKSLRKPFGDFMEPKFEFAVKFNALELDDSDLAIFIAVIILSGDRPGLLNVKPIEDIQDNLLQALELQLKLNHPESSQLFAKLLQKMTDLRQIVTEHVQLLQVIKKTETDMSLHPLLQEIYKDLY
Fatty acid synthase (Homo sapiens), sequence (P49327 whole entry, looked up): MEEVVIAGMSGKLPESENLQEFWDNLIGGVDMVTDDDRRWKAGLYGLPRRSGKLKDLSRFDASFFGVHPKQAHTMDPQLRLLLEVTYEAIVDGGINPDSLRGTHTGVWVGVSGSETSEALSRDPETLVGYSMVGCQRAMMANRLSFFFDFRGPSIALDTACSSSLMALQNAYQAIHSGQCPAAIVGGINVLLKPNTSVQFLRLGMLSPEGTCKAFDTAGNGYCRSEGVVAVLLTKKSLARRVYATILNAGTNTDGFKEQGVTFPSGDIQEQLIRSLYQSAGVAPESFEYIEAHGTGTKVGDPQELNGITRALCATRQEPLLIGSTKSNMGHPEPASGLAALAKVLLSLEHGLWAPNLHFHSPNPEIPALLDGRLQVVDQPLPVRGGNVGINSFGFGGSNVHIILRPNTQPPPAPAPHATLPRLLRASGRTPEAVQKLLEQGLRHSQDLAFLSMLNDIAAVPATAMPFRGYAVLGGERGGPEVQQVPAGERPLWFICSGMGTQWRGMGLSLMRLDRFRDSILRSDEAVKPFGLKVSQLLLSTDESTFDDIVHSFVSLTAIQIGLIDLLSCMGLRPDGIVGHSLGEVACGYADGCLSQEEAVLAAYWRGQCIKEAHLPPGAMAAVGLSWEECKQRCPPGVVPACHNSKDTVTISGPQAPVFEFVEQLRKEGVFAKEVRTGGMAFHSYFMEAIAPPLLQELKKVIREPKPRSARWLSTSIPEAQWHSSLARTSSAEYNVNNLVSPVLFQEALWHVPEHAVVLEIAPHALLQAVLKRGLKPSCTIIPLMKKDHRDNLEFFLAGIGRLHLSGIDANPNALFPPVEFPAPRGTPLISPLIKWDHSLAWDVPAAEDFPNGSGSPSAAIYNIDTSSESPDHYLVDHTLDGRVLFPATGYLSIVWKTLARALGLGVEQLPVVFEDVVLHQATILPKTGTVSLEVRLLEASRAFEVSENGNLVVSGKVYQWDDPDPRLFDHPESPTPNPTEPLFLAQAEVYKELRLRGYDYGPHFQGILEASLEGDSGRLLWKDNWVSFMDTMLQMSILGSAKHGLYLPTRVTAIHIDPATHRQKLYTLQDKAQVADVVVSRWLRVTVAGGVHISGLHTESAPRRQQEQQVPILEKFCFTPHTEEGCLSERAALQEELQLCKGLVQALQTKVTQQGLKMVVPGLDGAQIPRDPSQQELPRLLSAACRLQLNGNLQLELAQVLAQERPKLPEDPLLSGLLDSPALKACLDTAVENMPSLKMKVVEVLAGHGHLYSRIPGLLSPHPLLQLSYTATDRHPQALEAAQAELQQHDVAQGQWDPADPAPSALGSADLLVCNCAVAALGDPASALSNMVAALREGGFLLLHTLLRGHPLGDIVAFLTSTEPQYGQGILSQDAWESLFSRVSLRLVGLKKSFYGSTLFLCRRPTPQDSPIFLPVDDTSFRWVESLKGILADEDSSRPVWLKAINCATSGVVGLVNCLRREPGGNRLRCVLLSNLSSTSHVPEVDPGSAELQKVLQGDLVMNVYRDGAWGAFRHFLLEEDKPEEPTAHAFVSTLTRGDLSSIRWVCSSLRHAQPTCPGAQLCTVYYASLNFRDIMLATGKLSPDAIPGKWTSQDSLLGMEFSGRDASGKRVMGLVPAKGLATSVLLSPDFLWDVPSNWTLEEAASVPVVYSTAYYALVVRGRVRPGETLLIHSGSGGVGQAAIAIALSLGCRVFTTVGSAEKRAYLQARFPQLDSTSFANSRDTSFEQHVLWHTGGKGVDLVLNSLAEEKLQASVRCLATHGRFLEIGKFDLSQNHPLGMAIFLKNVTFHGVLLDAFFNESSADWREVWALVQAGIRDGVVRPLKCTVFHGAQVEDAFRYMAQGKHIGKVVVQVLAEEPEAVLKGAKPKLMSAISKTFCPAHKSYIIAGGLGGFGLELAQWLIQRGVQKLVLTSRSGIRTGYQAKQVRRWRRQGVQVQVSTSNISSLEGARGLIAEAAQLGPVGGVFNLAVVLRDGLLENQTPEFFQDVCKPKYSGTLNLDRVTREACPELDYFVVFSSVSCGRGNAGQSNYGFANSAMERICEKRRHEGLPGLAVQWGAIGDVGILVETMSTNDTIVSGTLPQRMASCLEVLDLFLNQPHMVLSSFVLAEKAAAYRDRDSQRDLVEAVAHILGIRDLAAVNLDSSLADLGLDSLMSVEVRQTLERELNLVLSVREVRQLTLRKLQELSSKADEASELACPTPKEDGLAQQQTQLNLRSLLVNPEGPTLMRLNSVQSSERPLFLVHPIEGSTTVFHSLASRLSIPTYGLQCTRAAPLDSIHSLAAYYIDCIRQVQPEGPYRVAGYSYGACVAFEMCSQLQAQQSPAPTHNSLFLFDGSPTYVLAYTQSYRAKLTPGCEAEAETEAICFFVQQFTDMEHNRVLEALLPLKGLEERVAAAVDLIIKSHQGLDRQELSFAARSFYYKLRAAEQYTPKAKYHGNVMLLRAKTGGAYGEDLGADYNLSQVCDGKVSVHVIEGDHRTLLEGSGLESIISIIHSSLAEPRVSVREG
Bile acid receptor (Homo sapiens), sequence (Q96RI1 whole entry, looked up): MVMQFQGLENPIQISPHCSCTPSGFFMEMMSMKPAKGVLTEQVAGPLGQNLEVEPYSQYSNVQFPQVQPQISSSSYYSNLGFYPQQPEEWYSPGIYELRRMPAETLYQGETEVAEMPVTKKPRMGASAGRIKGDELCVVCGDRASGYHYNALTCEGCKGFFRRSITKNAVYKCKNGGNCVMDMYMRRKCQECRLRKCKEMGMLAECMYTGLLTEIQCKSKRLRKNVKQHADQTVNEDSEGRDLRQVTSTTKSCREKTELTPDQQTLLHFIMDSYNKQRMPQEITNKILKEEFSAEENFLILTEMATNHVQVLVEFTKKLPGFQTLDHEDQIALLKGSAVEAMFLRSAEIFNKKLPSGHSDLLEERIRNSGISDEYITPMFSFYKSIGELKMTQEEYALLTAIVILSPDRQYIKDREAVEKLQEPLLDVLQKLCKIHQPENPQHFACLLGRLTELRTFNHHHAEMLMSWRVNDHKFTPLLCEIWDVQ
Retinoic acid receptor RXR-alpha (Homo sapiens), sequence (P19793 whole entry, looked up): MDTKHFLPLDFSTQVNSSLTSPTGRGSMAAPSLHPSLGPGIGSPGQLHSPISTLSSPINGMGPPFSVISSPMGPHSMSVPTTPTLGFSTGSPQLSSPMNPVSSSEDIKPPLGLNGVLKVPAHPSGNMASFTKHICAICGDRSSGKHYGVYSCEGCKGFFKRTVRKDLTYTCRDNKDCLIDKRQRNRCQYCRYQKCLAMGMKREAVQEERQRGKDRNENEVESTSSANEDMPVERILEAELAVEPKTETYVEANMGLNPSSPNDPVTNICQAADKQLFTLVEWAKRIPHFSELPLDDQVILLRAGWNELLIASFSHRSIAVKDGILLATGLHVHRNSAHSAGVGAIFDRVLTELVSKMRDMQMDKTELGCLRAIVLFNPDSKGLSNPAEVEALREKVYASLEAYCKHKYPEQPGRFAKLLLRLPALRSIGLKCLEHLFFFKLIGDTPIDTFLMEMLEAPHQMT

`OCCC(F)(F)C(F)(F)C(F)(F)C(F)(F)C(F)(F)C(F)(F)F`: the compound was called inactive in experiment [1], in [2], in experiment [3], in experiment [4], in experiment [5] and in experiment [6]. The call in experiment [7], in experiment [8], in experiment [9] and in experiment [10] was inactive.

As for `CC(=O)CC(C)(C)O`, the call in [1], in experiment [2], in experiment [4], in experiment [5], in experiment [6] and in experiment [7] was inactive. The result in experiment [8], in [9] and in experiment [10] was inactive.

Usually AC50 stands for the midpoint of the concentration-response curve, whichever way the signal moves. Take `O=C1OC2(c3ccccc31)c1cc(Br)c(O)c(Br)c1Oc1c2cc(Br)c(O)c1Br`: the call in [1], in experiment [2], in experiment [3] and in experiment [4] was inactive. The AC50 in experiment [5] was 74 µM (active); in experiment [6] it was 73.1 µM (active).

For the compound `O=C(OCCOCCOC(=O)c1ccccc1)c1ccccc1`, the compound was classed as inactive in experiment [1], in [2], in [3], in experiment [5], in [6] and in experiment [7]. In addition, the compound was classed as inactive in experiment [9] and in [10].

Turning to `CC(O)C(=O)O` (stereo unspecified), the result in [1], in [2] and in [4] was inactive.

`CCCCC(CC)COC(=O)CCCCC(=O)OCC(CC)CCCC` (stereo unspecified): the result in [1], in [2], in experiment [3], in experiment [5], in [6] and in experiment [7] was inactive. For the same compound, the call in experiment [9] and in [10] was inactive.

For `CCCCCCCCCCCCN1CCCC1=O`, the AC50 was 11.6 µM (active) in experiment [1], 11.2 µM (active) in experiment [2], 12.4 µM (active) in [3] and 11.7 µM (active) in [4]. Moreover, the compound was classed as inactive in experiment [5], in experiment [6], in [7], in experiment [9] and in [10].

On to `CC(C)(C)CC(C)(C)c1ccc(O)c(-n2nc3ccccc3n2)c1`, for which the half-maximal activity concentration (AC50) is 35.7 µM (active) in [1]; 34.5 µM (active) in [2]; 75.6 µM (active) and 79 µM (active) in [3]; 30 µM (active) and 84.7 µM (active) in experiment [4]; 50 µM (active) in experiment [8]. The call in [5], in [6], in experiment [7], in experiment [9] and in experiment [10] was inactive.

`O=c1c(-c2ccc(O)cc2)coc2cc(O)ccc12`: the half-maximal activity concentration (AC50) in experiment [1] is 36.7 µM (active) and 37.1 µM (active); in experiment [2] it was 48.1 µM (active) and 33.8 µM (active) and 30.5 µM (active); in experiment [3], 50 µM (active); in experiment [4], 14.4 µM (active) and 27 µM (active); in experiment [11], 9.01 µM (active); in [12], 4.47 µM (active). Moreover, the AC50 in experiment [13] is 26.5 µM (active); in [14] it was 15.2 µM (active); in experiment [15], 1.22 µM (active); in [16] it was 8.88 µM (active); in experiment [17], 3.19 µM (active); in experiment [20] it was 4.62 µM (active). The call in experiment [1], in [3], in [4], in experiment [5], in experiment [6] and in [18] was inactive. Further, the compound was classed as inactive in experiment [19], in experiment [7], in experiment [8], in [9] and in [10].
